Screens: PubChem, National Center for Advancing Translational Sciences (NCATS)
HP1b chromo inh: inhibitors of HP1-beta chromodomain binding to methylated histone tails | AlphaScreen HP1-beta / biotin-H3K9me3 peptide binding | Potency, µM (series often up to 114 µM), for inactives: top-dose activity change, negative = inhibition, hits mostly inhibitors | actives 0.56% (n = 390,000) | AID 540317; further: potency means the concentration at half of the fitted maximal effect; nearly all actives have a fitted effect of over 70% in size
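Compound inhibition of the preformed complex between 50 nM HP1-beta and 50 nM biotinylated H3K9me3 peptide was read by AlphaScreen. Buffer was PBS pH 7.4 with 0.01% Tween-20. Incubations ran 30 min at room temperature, with 10 ug/mL donor/acceptor beads.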
PLK1 PBD block: blocks phosphopeptide binding to human PLK1 polo-box domain. Plk1 PBD binding of FITC phosphopeptide, fluorescence polarization. Potency, µM, for inactives: max response, negative = inhibition, actives largely listed as inhibitors. actives 2.8% (n = 360,000). AID 720504; further: potency means the concentration at half of the fitted maximal effect; series mostly up to about 57 µM; on the % scale 0 is the no-effect control and ±100 the full control effect; nearly all actives have a fitted effect of over 65% in size
Target sequence (P53350 whole entry, looked up, the tested form may be a part): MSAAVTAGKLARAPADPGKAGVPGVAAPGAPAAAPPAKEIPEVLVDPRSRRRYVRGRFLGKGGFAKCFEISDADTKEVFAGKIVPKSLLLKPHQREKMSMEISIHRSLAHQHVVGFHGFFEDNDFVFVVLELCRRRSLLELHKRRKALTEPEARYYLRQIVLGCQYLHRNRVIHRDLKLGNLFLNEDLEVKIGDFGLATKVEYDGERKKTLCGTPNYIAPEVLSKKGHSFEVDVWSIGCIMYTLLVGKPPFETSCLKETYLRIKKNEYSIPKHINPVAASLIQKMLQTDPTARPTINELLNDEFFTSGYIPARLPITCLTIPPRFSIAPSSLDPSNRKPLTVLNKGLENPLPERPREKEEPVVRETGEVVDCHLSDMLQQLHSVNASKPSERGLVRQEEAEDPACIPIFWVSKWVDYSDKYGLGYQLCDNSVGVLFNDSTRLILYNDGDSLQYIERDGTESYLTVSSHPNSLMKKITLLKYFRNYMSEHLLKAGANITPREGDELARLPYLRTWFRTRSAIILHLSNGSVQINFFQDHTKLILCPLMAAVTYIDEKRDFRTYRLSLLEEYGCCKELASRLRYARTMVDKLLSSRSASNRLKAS
KAT2A inh: blocks human GCN5L2 histone acetyltransferase; GCN5L2 HAT assay, ThioGlo1 CoA-SH fluorescence; Potency, µM (highest dose often 58.9 µM), for the others: at the top dose activity change, negative = inhibition, usual class: inhibitors; Q92830; actives 0.21% (n = 390,000); AID 504327; further: potency means the concentration at half of the fitted maximal effect; on the % scale 0 is the no-effect control and ±100 the full control effect
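GCN5L2 (20 nM) in 50mM HEPES pH 7.5, 0.1mM EDTA, 0.01% Tween-20 preincubated 15 min with compounds at room temperature. Reaction started with H3(1-25) 75uM, acetyl-CoA 70uM, ThioGlo1 50uM; CoA-thiol fluorescence (Ex340/Em540) read at 0 and 20 min.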
JMJD2A Tudor inh: JMJD2A Tudor domain (human) inhibition. AlphaScreen JMJD2A-Tudor / H3K4me3 peptide binding. AID 504339. Potency, µM (highest dose often 114 µM), without a hit: top-dose activity change, negative = inhibition, actives largely listed as inhibitors. actives 4.4% (n = 390,000); further: potency means the concentration at half of the fitted maximal effect; on the % scale 0 is the no-effect control and ±100 the full control effect; nearly all actives have a fitted effect of over 50% in size
BAZ2B inh: BAZ2B (human) inhibition; Q9UIF8; AlphaScreen BAZ2B-H3K14Ac peptide displacement; Potency, µM (series often up to 114 µM), without a hit: top-dose activity change, negative = inhibition, usual class: inhibitors; actives 4.4% (n = 360,000); further: potency means the concentration at half of the fitted maximal effect; on the % scale 0 is the no-effect control and ±100 the full control effect; nearly all actives have a fitted effect of over 60% in size
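Compounds, titrated to a top concentration of 110 uM, were incubated 30 min at room temperature with preformed BAZ2B/acetyl-K14 H3 peptide complex (50 nM each). Proximity signal was measured by AlphaScreen after 20 min with beads.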
PI5P4K alpha inh: blocks human PI5P4K alpha kinase activity; PI5P4Kalpha enzyme, ADP-Glo luminescence, 60 min; active compounds read low; P48426; max response, %; actives 1.2% (n = 330,000); AID 652105; active means max response of -50% or lower; inconclusive means between -30% and -50%; inactive means -30% or higher; further: value at the top dose of about 77 µM; on the % scale 0 is the no-effect control and ±100 the full control effect
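Single end-point luminescence (ADP-Glo) quantified ADP from PI5P4Kalpha turnover; ATP 5 microM final, 1 h at RT, 0.1% CHAPS and 0.28 mM EGTA in HEPES pH 7.4.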
Numbers without * were called inactive; ? = inconclusive; . = no result given; ! = not active in a repeat; [ ] = another dose, or the depositor's remark. Most compounds without a hit are left out; they make up all but 7% or so of the library. Unless noted, the call rests on the fitted dose curve; in most records, active means well fitted curve in the direction sought with a large enough effect; inconclusive means small, poorly fitted or top-dose-only effect, or another doubt; inactive means no such curve, though single readings can be large; an effect the other way counts as inactive or inconclusive.

SMILES | HP1b chromo inh | PLK1 PBD block | KAT2A inh | JMJD2A Tudor inh | BAZ2B inh | PI5P4K alpha inh
O=C(NC(=O)C(F)(F)F)Nc1ccc(S(=O)(=O)Nc2nccs2)cc1 | 39% | -10% | -1% | -10% | -28% | 1
COCCN(C(=O)CSc1nnc(C)n1Cc1ccccc1)c1c(N)n(CC(C)C)c(=O)[nH]c1=O | -3% | ? | -8% | 79µM* | -15% | -6
Cc1cc(C(c2ccc(C)o2)c2ccc(C)o2)c(O)c([N+](=O)[O-])c1 | 16µM* | -16% | -3% | 40µM* | 45µM* | -10
CC1CC(=O)N(CC(=O)Nc2cccc(F)c2)c2ccccc2S1(=O)=O (configuration not stated) | 45% | -6% | -3% | -8% | -7% | 3
O=c1oc2ccccc2c(Nc2ccccc2O)c1[N+](=O)[O-] | 42% | -9% | 5% | -22% | -12% | 6
Oc1ccc(NC(=S)N=Nc2c(O)[nH]c3ccc(Br)cc23)cc1 | ? | -5% | -12% | 32µM* | 20µM* | ?
Cc1ccc(S(=O)(=O)NNC(=O)c2ccccc2O)cc1 | 4% | -4% | 0% | 3.2µM* | 1% | 4
COc1ccc(Cl)cc1-c1nc(SCC(N)=O)n[nH]1 | 34% | -17% | -5% | -5% | 6% | 1
Cc1ccccc1-c1noc(-c2cccnc2N(C)Cc2ccc(Cl)cc2)n1 | 34% | . | -6% | -9% | -1% | .
O=C(COC(=O)/C=C/c1ccccc1Cl)NC(=O)NCc1ccccc1 | 38% | -1% | 1% | -1% | -4% | 2
Cc1ccc(N(Cc2cc3ccc(C)cc3[nH]c2=O)C(=O)c2ccco2)cc1 | -2% | 27µM* | -14% | -36% | -22% | ?
CC1CCN(c2nc3c(c(=O)[nH]c(=O)n3C)n2Cc2ccccc2)CC1 | 67% | -8% | -17% | -6% | -19% | -5
NC(=O)c1sc(=S)n2c1[nH]c(=O)c1sccc12 | -9% | -17% | -8% | ? | -23% | ?
C=CCn1c(Cc2cccc3ccccc23)n[nH]c1=S | -7% | -30% | 0% | 50µM* | -24% | 8
CCCCn1c(NS(=O)(=O)c2ccccc2)c(S(=O)(=O)c2ccc(C)cc2)c2nc3ccccc3nc21 | 53% | 27µM* | ? | 23% | 14% | 4
CC(OC(=O)/C=C/c1ccco1)C(=O)NC1CCCCC1 (configuration not stated) | . | -2% | . | . | . | -10
O=C(CSc1ccc(-c2cccnc2)nn1)N1CCCc2ccccc21 | . | . | -12% | . | -9% | .
Cn1c(COc2ccccc2)nnc1SCC(=O)Nc1ccc2c(c1)OCO2 | 23% | -4% | -2% | -12% | -5% | .
C=CCSc1nnc(-c2cccc3ccccc23)o1 | 52% | . | -2% | 13µM* | . | .
Cn1nc(C(=O)NNC(=O)CCc2ccccc2Cl)c2ccccc2c1=O | 18% | -1% | -5% | -10% | 14% | 9
Cc1ccc(Oc2ccc(/C=N/O)cn2)cc1 | -9% | 3.4µM* | -4% | -32%[11.4 µM] | ? | ?
CCCCC(=O)Nc1ccc2c(c1)nc1n2CCOC1 | -11% | ? | -1% | 79µM* | 7% | 0
CCn1ncc(S(=O)(=O)N2CCN(c3cccc(OC)c3)CC2)c1C | 28% | -2% | -9% | -6% | 1% | 6
N#Cc1c(NC(=S)NC(=O)Cc2cccs2)sc2c1CCCCC2 | -40% | ? | -15% | ? | 50µM* | .
O=C(NCc1ccccc1)c1cccc(OCC(=O)N2CCN(C(=O)c3ccco3)CC2)c1 | 0% | -7% | -5% | 40µM* | ? | -3
SMILES | HP1b chromo inh | PLK1 PBD block | KAT2A inh | JMJD2A Tudor inh | BAZ2B inh | PI5P4K alpha inh
Fc1cccc(Cl)c1/C=N/Nc1c(Cl)cncc1Cl | 30% | 4% | -5% | -3% | 0% | 0
CC1CCCCC1NCC#CCOc1ccc(Cl)cc1 (configuration not stated) | ? | 3% | -12% | 20µM* | 50µM* | -1
O=S(=O)(c1ccc2[nH]c3c(c2c1)CCCC3)N1CCCCC1 | 47% | 2% | -17% | 0% | 25µM* | 0
CCOC(=O)c1c(NC(=O)c2ccccc2C)sc2c1CC(C)(C)OC2 | 45% | 21µM* | -6% | 60% | 53% | -2
Cc1ccc(NC(=O)CCC(=O)OCc2ccc(Br)cc2)cc1 | 17% | 27µM* | -1% | 79µM* | -1% | 6
COc1cccc(/C=N/n2c(-c3n[nH]c4c3CCC4)n[nH]c2=S)c1OC | ? | ? | -8% | 3.2µM* | -16% | -14
CCN(CC)c1ccc(/C=C2\CCC(/C=C(\C#N)C(=O)Nc3ccccc3F)=C2N2CCOCC2)cc1 | ? | -4% | -12% | ? | ? | -2
COc1cccc(N2CCN(C(=O)c3ccc(CS(=O)c4ccccc4Cl)o3)CC2)c1 (configuration not stated) | 26% | -23% | -20% | -22% | ? | 5
CN(C)c1nc(NCc2ccccc2)nc(N/N=C/c2cccc(Br)c2)n1 | ? | 12µM* | -1% | ? | -39% | -28
Cc1ccc(C(=O)COC(=O)c2ccc(O)cc2)cc1 | 22% | -3% | -8% | -9% | -19% | 3
CCOC(=O)c1c(CSc2ccccc2)n(C)c2ccc(O)c(CN3CCN(C)CC3)c12 | -16% | -12% | -5% | 45µM* | ? | 3
Cc1[nH]c2ccccc2c1SCc1ccccc1 | 47% | -2% | -11% | -10% | 9% | 23
CC(NCC(=O)Nc1ccccc1C(=O)NC1CC1)c1cccc(C(F)(F)F)c1 (configuration not stated) | 34% | -4% | -3% | -3% | 7% | 3
CC(=O)Nc1cccc(NC(=O)C(=O)NCC(c2ccco2)N2CCc3ccccc32)c1 (configuration not stated) | ? | -1% | -5% | 56µM* | 50µM* | 0
COc1ccc(C(=O)CC2(O)C(=O)N(CCc3ccccc3)c3ccc(Br)cc32)cc1OC (configuration not stated) | 6% | . | -9% | -33% | -19% | .
O=C(Nc1ccccc1)Nc1cc(S(=O)(=O)N2CCOCC2)ccc1N1CCCC1 | ? | 21µM* | -7% | -29% | 1% | -17
COc1ccc(-n2c(Cc3ccccc3)nnc2SCc2ccc([N+](=O)[O-])cc2)cc1 | -14% | 27µM* | -3% | ? | ? | -5
O=C(CSc1ncnc2c1oc1ccccc12)NCc1ccco1 | 4% | -16% | -2% | -32% | 50µM* | .
CCCn1nnnc1NC(=O)c1ccc(C)cc1Cl | 41% | -7% | 2% | ? | 56µM* | -2
